From ChEMBL document CHEMBL4513216, “Probing the Open Global Health Chemical Diversity Library for Multistage-Active Starting Points for Next-Generation Antimalarials” (ACS Infect Dis, 2020)
In all, about 69,000 compounds went through this assay and about 8,600 (12%) showed an effect of 50% or more. The entries come from a sample that favours strong results as a whole.

These compounds were tested on Plasmodium berghei (assay: Screen against P. berghei liver stage (PbLuc), transformed with Luciferase, at 10uM). Conditions: tested at 10 uM.
Assay type: functional, HepG2

Structure (SMILES)	INHIBITION [%]
CC(C)c1cc(CSCCC(=O)O)no1	-46.4
O=C(O)[C@H]1C[C@H](C(=O)NCc2ccncc2)CN(CCC(F)(F)F)C1	-78.5
c1cncc(NCCNC2CCSCC2)c1	-22.8
CCc1ccc(CN2CCc3ncnc(-c4cccnc4)c3CC2)o1	-48.8
Cc1nnc(CN2CCN(C(C)c3nc(C4CC4)no3)CC2)o1 (centres undefined)	-33.7
COc1cccc(CNC(=O)CCNS(=O)(=O)c2ccc(C)cc2)c1	-31.3
CN(C)C(=O)N1CC2(CCN(CC3CC3)CC2)c2cc(F)ccc21	-13.4
O=C(CO)N1CCCC(c2cc(C(F)(F)F)[nH]n2)C1 (centres undefined)	6.26
Cn1cc(C(=O)Nc2cccc(Oc3ccncc3)c2)ccc1=O	51.5
COc1ccccc1C(=O)NCC(c1cccn1C)N1CCOCC1 (centres undefined)	44.9
COCCn1cnc2ccc(NC(=O)c3c(C)noc3C)cc2c1=O	35.7
CC(=O)N1CCC(NC(=O)c2ccc3c(c2O)OC(C)(C)C3)CC1	48.2
O[C@H]1[C@H](n2cc(-c3ccccn3)nn2)c2ccccc2C12CCNCC2	-110
Cc1nc(C2CCCN(C(=O)c3ccncc3)C2)c2sccn12 (centres undefined)	35.2
COCCNC(=O)NC(=O)CNc1c(F)cccc1N1CCCC1	-32.5
COc1cc(C)c(CN2CCC3(CC2)[C@H](O)C[C@@H]3OCCN)cc1C	23.3
O=C1O[C@@H]2CN(c3ccc(Cl)cn3)C[C@@H]2N1CCc1ccc(F)cc1	-2.04
CCN1CCOCC12CCN(C(=O)C1CCCC1)CC2	-7.28
COCCc1noc(CN(C)C(=O)C(C)N2CCc3ccccc3C2)n1 (centres undefined)	2.29
Cc1noc([C@H]2CC[C@@H]3[C@@H](CCN3c3ncccn3)O2)n1	51.4
Cc1cc(F)ccc1CNCCn1cccn1	30.1
CC(C)CC(C)N(C)C(=O)CCn1cccn1 (centres undefined)	64
COCc1noc(CC2CN(c3ncnc4sc(C)c(C)c34)CCO2)n1 (centres undefined)	-12.5
N[C@@H](Cc1ccccc1)c1nnc(S(=O)(=O)Cc2cccc(Cl)c2)o1	-3.73
CCOCCN1CCC(C(=O)c2cc(F)ccc2F)CC1	60.5
Cc1ccc(NCCCNc2nccc(-c3cn(C)nc3C)n2)nc1	51.2
O=C(c1cccc(Cn2ccnc2)c1)N1CCCC(n2cccn2)C1 (centres undefined)	56.55

Structure (SMILES)	INHIBITION [%]
Cc1oncc1C(=O)NCc1cc(=O)n2c(n1)CN(C(C)C)CCC2	35.4
CC1CCN(C(=O)CN2CC(c3nc(C4CC4)no3)C2)CC1	58.1
CC(C)n1[nH]c(=O)c2c1NC(=O)CC2c1ccncc1 (centres undefined)	-19.1
CCOCC1c2c(cnn2C)CCN1C(=O)c1cc(C)on1 (centres undefined)	37.6
CN(C)C1(CNC(=O)c2c(O)cc(Cl)cc2Cl)CCOCC1	54.8
CS(=O)(=O)c1cn[nH]c1C1CCCCN1C(=O)Cc1cccnc1 (centres undefined)	-5.71
Cc1noc(C2(C)CCCN(C(=O)C(C)C)C2)n1 (centres undefined)	12.8
Cc1c(-c2ccccc2)ncn1CC(c1cccnc1)N1CCOCC1 (centres undefined)	37.2
Cc1ccc(C)c(-n2nnnc2SCN2CCCCC2=O)c1	13.7
COc1cc(N2CCCC(c3nccn3Cc3ccncc3)C2)ncn1 (centres undefined)	54.7
CC1(C(N)=O)CN(CC2CCOCC2)CCO1 (centres undefined)	26.3375
Cc1cnc(C(=O)N2CCCC(n3cncn3)C2)cn1 (centres undefined)	41.5
COCC(=O)NC1CC2(CCN(CCN(C)C)CC2)c2ccccc21 (centres undefined)	53.9
COc1ncccc1NC(=O)C1CC(=O)N(Cc2ccccn2)C1 (centres undefined)	-8.69
CCNc1nc2cn(-c3ccc(OC(F)(F)F)cc3)c(=O)c-2c[nH]1	45.6
COc1ccccc1NC(=O)Cc1c(C)nc2c(c1C)c(=O)[nH]n2C	-16.5
CCN(Cc1cnc(C)cn1)C1CCN(c2ccccc2)C1=O (centres undefined)	15.2
Cc1nc2n(n1)CC(Nc1ccnc(-c3ccccc3)n1)CC2 (centres undefined)	-5.1
Cc1noc([C@H]2C[C@H]3CN(C(=O)C4CCOCC4)CC[C@@H]3O2)n1	59
COc1c(CNCCNC(=O)c2ccc(C)c(F)c2)c(C)nn1C	11.2
Cc1cc2ncn(C(=O)N3CCCCC3)c2cc1C	-16
CN1Cc2ccccc2CC2(CCN(C(=O)N3CCOCC3)CC2)C1=O	26.5
CCCc1nc(CN(CCO)Cc2cc(Br)ccc2F)no1	39.4
O=C(c1sccc1C1CC1)N1CCN(CC(F)(F)F)CC1	27.6
CC(C)N1CCO[C@H]2CN(C(=O)Cc3ccsc3)C[C@H]21	7.24
Cc1cc(Cl)ccc1-n1ncc(C(=O)NCC2COC(C)(C)O2)c1N (centres undefined)	-15.2
Cc1noc(C)c1CN1CCc2ncc(CN(C)C)n2CC1	57.1
